Screening results deposited in PubChem by National Center for Advancing Translational Sciences (NCATS).
An excerpt weighted towards active compounds, which were near 18% of everything screened.
DT40 TDP1 CPT: growth inhibition of DT40 Tdp1-/-;hTDP1 cells with camptothecin (screen for TDP1 inhibitors); chicken DT40 Tdp1-/-;hTDP1 cells + 20 nM CPT, ATP luminescence, 48 h; Potency, µM (top dose mostly 46.2 µM), for inactives: at the top dose activity change, negative = growth inhibition, most hits filed as inhibitors; 420,000 tested, 12% active; AID 686979; also: nearly all actives have a fitted effect of over 55% in size
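Chicken DT40 Tdp1-/- cells stably complemented with human TDP1 were seeded at 400 cells/well in medium containing 20 nM camptothecin, exposed to pin-transferred compounds, and grown at 37 °C for at least 48 hr. Viability was read as ATP luminescence.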
VDR inh: inhibitors of human vitamin D receptor; P11473; 400,000 tested, 0.93% active; Potency, µM, for inactives: max response, negative = inhibition, actives largely listed as inhibitors; VDR-SRC2-3 peptide fluorescence polarization, 2 h; AID 504847
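VDR–SRC2-3 interaction, FP format. Cmpds 23 nl via pintool, brief spin, 2 h ambient incubation.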
DT40 TDP1 no CPT: qHTS for Inhibitors of human tyrosyl-DNA phosphodiesterase 1 (TDP1): qHTS in cells in absence of CPT. DT40 Tdp1-/- hTDP1 cells, no CPT, ATP luminescence, 48 h. Potency, µM (doses to about 46.2 µM), inactives show at the top dose activity change, negative = growth inhibition, hits mostly inhibitors. 420,000 tested, 15% active; also: nearly all actives have a fitted effect of over 55% in size
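Chicken DT40 Tdp1-/- cells stably complemented with human TDP1 were seeded at 400 cells/well with DMSO in place of 20 nM camptothecin. After compound pinning, cells grew at least 48 hr at 37 °C; viability read by CellTiter-Glo luminescence.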
TDP1 block: blocks human tyrosyl-DNA phosphodiesterase 1. recombinant TDP1, AlphaScreen DNA substrate cleavage. Potency, µM (doses to about 130 µM), inactives show at the highest dose activity change, negative = inhibition, most hits filed as inhibitors. 350,000 tested, 0.28% active; also: nearly all actives have a fitted effect of over 40% in size
Target sequence (Q9NUW8 whole entry, looked up): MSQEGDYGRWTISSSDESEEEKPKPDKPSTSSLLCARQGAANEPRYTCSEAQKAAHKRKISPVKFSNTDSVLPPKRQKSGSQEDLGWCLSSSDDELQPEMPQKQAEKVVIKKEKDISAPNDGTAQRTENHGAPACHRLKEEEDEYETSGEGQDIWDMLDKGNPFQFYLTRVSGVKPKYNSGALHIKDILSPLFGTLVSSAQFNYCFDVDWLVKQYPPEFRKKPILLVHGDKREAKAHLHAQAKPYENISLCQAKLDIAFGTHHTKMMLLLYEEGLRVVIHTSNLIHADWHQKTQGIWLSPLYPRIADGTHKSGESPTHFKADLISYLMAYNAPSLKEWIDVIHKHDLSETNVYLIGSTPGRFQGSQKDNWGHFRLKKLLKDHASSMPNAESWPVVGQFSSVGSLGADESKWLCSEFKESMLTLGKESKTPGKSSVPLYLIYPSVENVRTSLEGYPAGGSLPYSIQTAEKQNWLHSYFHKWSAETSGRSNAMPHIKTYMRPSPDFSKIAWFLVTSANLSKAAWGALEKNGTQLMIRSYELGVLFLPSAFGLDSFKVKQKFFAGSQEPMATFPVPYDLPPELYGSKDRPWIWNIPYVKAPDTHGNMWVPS
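Here, a 5' biotin and 3' phosphotyrosine-FITC DNA oligonucleotide reports Tdp1 activity: intact substrate bridges AlphaScreen beads, while cleavage leaves a 3' phosphate and drops signal. All incubations at room temperature.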
PLK1 PBD block: inhibitors of human PLK1 polo-box domain binding; Potency, µM, inactives show max response, negative = inhibition, hits mostly inhibitors; P53350; 360,000 tested, 2.8% active; Plk1 PBD binding of FITC phosphopeptide, fluorescence polarization; also: series mostly up to about 57 µM; nearly all actives have a fitted effect of over 65% in size
KAT2A inh: inhibitors of human GCN5L2 histone acetyltransferase; Q92830; GCN5L2 HAT assay, ThioGlo1 CoA-SH fluorescence; Potency, µM (doses to about 58.9 µM), for inactives: at the highest dose activity change, negative = inhibition, most hits filed as inhibitors; 390,000 tested, 0.21% active; AID 504327
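Fluorescence readout, Ex340nm/Em540nm: ThioGlo1 (50uM final) reacts with free CoA thiol released as 20nM GCN5L2 acetylates H3(1-25) peptide (75uM) using acetyl-CoA (70uM). Compound and enzyme sat 15 min beforehand; 20 min room-temperature reaction.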
An asterisk follows results filed as active; ? = inconclusive; · = not tested or not shown; [ ] = remark or other dose. Calls follow the shape of the dose curve; as a rule, active = well fitted curve in the direction sought with a large enough effect; inconclusive = small, poorly fitted or top-dose-only effect, or another doubt; inactive = no such curve, though single readings can be large; an effect the other way counts as inactive or inconclusive. % is scaled to controls: 0 for no effect and ±100 for the full control effect; potency is read from the fitted curve at half-maximal effect.

SMILES	DT40 TDP1 CPT	VDR inh	DT40 TDP1 no CPT	TDP1 block	PLK1 PBD block	KAT2A inh
CS(=O)(=O)N1CCN(c2ccnc3cc(Cl)ccc23)CC1	-16%	9%	?	0%	-15%	-7%
Cc1ccc(COc2ccc3oc(-c4ccccc4)c(C(=O)O)c3c2)cc1	7%	-2%	-11%	-4%[12.3 µM]	·	-6%
Cc1ccc(NC(=O)N(Cc2cn(C)c3ccccc23)C2CCCCC2)cc1C	5.8µM*	-9%	5.2µM*	2%	·	-3%
CSc1ncccc1C(=O)NC1CCN(Cc2ccccc2)CC1	-3%	2%	9%	4%	0%	-6%
Cc1nn(CC(=O)Nc2ccccn2)c(C)c1Br	8.2µM*	-6%	?	-3%	5%	-4%
COc1cc(C(=O)O/N=C2\CCCc3c2ccc(OC)c3[N+](=O)[O-])cc(OC)c1OC	10µM*	-2%	3.3µM*	2%	?	-3%
CCN(CC)C(=O)[C@@]1(c2ccccc2)C[C@@H]1CN	·	12%	·	·	·	4%
COc1ccc(OC)c(S(=O)(=O)N2CCCC(C(=O)N3CCCCCC3)C2)c1 (stereo not given)	-1%	9%	-7%	1%	-3%	?
Cc1ccc(S(=O)(=O)N2CCN(c3nc(-c4cccnc4)nc4ccccc34)CC2)cc1	13µM*	-9%	11µM*	-3%	·	·
COc1ccc(CCN2CN(S(=O)(=O)c3ccc(C)cc3)c3nc4ccccc4nc32)cc1OC	23µM*	-16%	?	5%	0%	1%
Cc1cc2c(cc1S(=O)(=O)Nc1cccc(Cl)c1C)OCCN2C	?	7%	18µM*	-5%	·	-3%
COc1ccc(NC(=O)Cc2coc3cc(C)c(C(C)C)cc23)cc1S(=O)(=O)N1CCOCC1	12µM*	-2%	12µM*	4%	7%	-5%
CCN(CC)C(=S)S	24µM*	?	?	6%	·	-16%
Oc1ccc(C[C@@H]2CNCCN2CC2CCCCC2)cc1	16µM*	-21%	23µM*	-13%	-15%	-13%
CCC(CC)C(=O)Nc1ccccc1C(=O)OCc1cc(=O)n2nc(C3CCCCC3)sc2n1	?	-5%	?	-4%	·	2%
Cc1ccc2nc(CN(C)C(=O)[C@H]3O[C@@H](n4ccc(N)nc4=O)[C@H](O)[C@@H]3O)[nH]c2c1	4%	·	7%	·	-3%	·
COc1ncc2nc(CCc3ccccc3)c(=O)n(CCc3ccccc3)c2n1	?	-23%	-1%	·	·	-9%
OC(CNCc1ccccc1)(c1ccc(F)cc1)c1ccc(F)cc1	?	13%	18µM*	0%	-1%	-5%
COc1ccc(CN(C(=O)c2ccccc2F)C2CCS(=O)(=O)C2)cc1 (stereo not given)	-2%	2%	-11%	-3%	·	5%
COc1cc(CN2CCN(c3ncccn3)CC2)cc(OC)c1	-5%	8%	-2%	·	-2%	-5%
NC(=O)CN1CCN(S(=O)(=O)c2ccc(Br)cc2)CC1	1%	-18%	-11%	5%	-27%	-6%
Cc1ccccc1Cn1c(SCc2ccc(C(=O)NCCc3ccccc3)cc2)nc2ccncc21	21µM*	-20%	21µM*	5%	·	-4%
CCCCC(=O)N1C/C=C\C(c2ccc(OC)cc2)N(Cc2ccc(F)cc2)C(=O)C1C (stereo not given)	·	-12%	·	11%	·	·
CSc1ccc(Cn2c(C)c(C(=O)NCc3cccs3)sc2=O)cc1	?	·	23µM*	·	4%	·
